Our source for the Potency, outcome and max activation values is PubChem BioAssay (Tox21).

Molecules are shown by their SMILES. A number with no mark means an inactive call. Inconclusive results are not listed. Active and inactive are the calls of the source. Unless noted, the call rests on the fitted dose curve; in most records, active means well fitted curve in the direction sought with a large enough effect in the repeat runs; inconclusive means weak or mixed curves; inactive means no such curve, though single readings can be large; an effect the other way counts as inactive or inconclusive.

Experiment [1] concerns the target Progesterone receptor (Homo sapiens) (UniProt P06401). Put plainly: qHTS assay to identify small molecule agonists of the progesterone receptor (PR) signaling pathway (AID 1346784; calls by dose curve; further: on the % scale 0 is the no-effect control and ±100 the full control effect; nearly all actives have a fitted effect of over 30% in size). A digest of the protocol: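 PR-UAS-bla HEK 293T cells (beta-lactamase reporter under UAS) in 2% charcoal-stripped FBS, dosed with 23 nL compound after 6 hr, incubated 16hr at 37C. LiveBLAzer B/G FRET substrate added, fluorescence read after 2 hours.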
In general terms: qHTS replaces the single test concentration by a dilution series.

The target is the same in experiment [2]. Put plainly: qHTS assay to identify small molecule antagonists of the progesterone receptor (PR) signaling pathway (AID 1346795; active means well fitted inhibition curve with a large enough effect in the signal ratio in the repeat runs, not every such curve was filed as active; the % refers to the signal ratio; further: on the % scale 0 is the no-effect control and ±100 the full control effect). Put shortly:
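PR-UAS-bla HEK293T cells with beta-lactamase reporter under UAS control, in 2% charcoal-stripped FBS, treated with compounds plus 1 nM promegestone (R5020, final) for 16 hr at 37C. Read-out: FRET beta-lactamase substrate fluorescence after 2 hr at room temperature.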

Experiment [3] can be described thus: qHTS assay to identify small molecule antagonists of the progesterone receptor (PR) signaling pathway - cell viability counter screen (AID 1346798). Further: series mostly up to about 92 µM; on the % scale 0 is the no-effect control and ±100 the full control effect; nearly all actives have a fitted effect of over 50% in size. Put shortly:
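PR-UAS-bla HEK293T cells, 3,000/well in 2% charcoal-stripped FBS medium, dosed with compounds plus R5020 agonist and incubated 16 h at 37C. Viability then measured in the same wells by CellTiter-Glo luminescence after 30 min at RT.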

Experiment [4] in a line: qHTS assay to identify small molecule antagonists of the TGF-beta/Smad signaling pathway - cell viability counter screen (AID 1346824). Further: on the % scale 0 is the no-effect control and ±100 the full control effect; nearly all actives have a fitted effect of over 50% in size. A digest of the protocol:
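Cytotoxicity counter-screen run in the same wells as the beta-lactamase Smad reporter read: CellTiter-Glo luminescence after 30 min at room temperature. HEK 293T SBE-bla cells had 5 hr compound exposure at 37 C with TGF-beta1 (0.25 ng/mL stock).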

Experiment [5] in a line: qHTS assay to identify small molecule agonists of the TGF-beta/Smad signaling pathway - cell viability counter screen (AID 1346829). Further: top concentration of the series differs between compounds; on the % scale 0 is the no-effect control and ±100 the full control effect; nearly all actives have a fitted effect of over 45% in size. A digest of the protocol:
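CellTiter-Glo luminescence readout; SBE-bla HEK 293T cells, overnight plating, compound 5 hr at 37 C/5% CO2, then bla substrate 2 hr RT, then CellTiter-Glo 30 min RT.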

Experiment [6] in a line: qHTS assay to identify small molecule agonists of the TGF-beta/Smad signaling pathway (AID 1346859; active means well fitted activation curve with a large enough effect in the signal ratio in the repeat runs, not every such curve was filed as active; the % refers to the signal ratio; further: series mostly up to about 77 µM; on the % scale 0 is the no-effect control and ±100 the full control effect). Put shortly: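 SBE-bla HEK293T cells plated overnight, then compound exposure for 5 h at 37 C. Beta-lactamase reporter read with LiveBLAzer B/G FRET substrate after 2 h at room temperature, fluorescence at 405 nm excitation, 460/530 nm emission.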
In experiment [7] the target is Thyrotropin-releasing hormone receptor (Homo sapiens) (UniProt P34981). Put plainly: qHTS assay to identify small molecule antagonists of the thyrotropin-releasing hormone receptor (TRHR) signaling pathway (AID 1346877; active means well fitted inhibition curve with a large enough effect in the repeat runs, not every such curve was filed as active; further: series mostly up to about 51 µM; on the % scale 0 is the no-effect control and ±100 the full control effect). Put shortly: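 Screening used HEK293 cells engineered with TRHR, with a brief 5 min room-temperature compound exposure preceding addition of TRH to 1 nM. The read-out was kinetic calcium-dye fluorescence, concentration-response from 15 doses in triplicate.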
Thyrotropin-releasing hormone receptor (Homo sapiens), sequence (P34981 whole entry, looked up): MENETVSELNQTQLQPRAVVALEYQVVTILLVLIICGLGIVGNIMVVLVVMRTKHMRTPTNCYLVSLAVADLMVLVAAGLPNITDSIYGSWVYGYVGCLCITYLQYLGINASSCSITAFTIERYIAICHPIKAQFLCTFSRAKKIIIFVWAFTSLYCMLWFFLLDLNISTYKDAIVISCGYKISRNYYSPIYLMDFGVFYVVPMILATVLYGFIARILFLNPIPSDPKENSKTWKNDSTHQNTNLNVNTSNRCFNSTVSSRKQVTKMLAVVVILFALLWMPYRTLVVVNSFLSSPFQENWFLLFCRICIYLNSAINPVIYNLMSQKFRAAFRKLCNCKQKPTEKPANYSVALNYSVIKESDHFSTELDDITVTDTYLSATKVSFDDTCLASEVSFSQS

Experiment [8] has the same target. Kind of experiment: qHTS assay to identify small molecule agonists of the thyrotropin-releasing hormone receptor (TRHR) signaling pathway (AID 1346891; calls by dose curve; further: series mostly up to about 58 µM; on the % scale 0 is the no-effect control and ±100 the full control effect). Put shortly:
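HEK293 cells expressing TRHR plated 18 h at 37 C/5% CO2, calcium dye-loaded 2 h at 37 C, then compound added (agonist mode); kinetic calcium fluorescence read 3 min at 1 s intervals; 15 concentrations in triplicate.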

Experiment [9] is described as follows: Human pregnane X receptor (PXR) small molecule agonists, qHTS cell viability counter screen (AID 1346977). Further: on the % scale 0 is the no-effect control and ±100 the full control effect; nearly all actives have a fitted effect of over 50% in size. Put shortly:
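PXR-Luc HepG2 cells (2,000/well, 5% charcoal-stripped FBS) preincubated 5 hr, then exposed to compounds 24 hr at 37 C. Viability read in the same wells by CellTiter-Fluor fluorescence, reagent added at 23 hr, 1 hr incubation.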

Experiment [10] is described as follows: Caspase-3/7 induction in HepG2 cells by small molecules, qHTS assay (AID 1346978). Further: on the % scale 0 is the no-effect control and ±100 the full control effect; nearly all actives have a fitted effect of over 15% in size. Put shortly: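 Caspase-3/7 induction was measured by Caspase-Glo 3/7 luminescence (30 min, room temperature) after a 17 hr compound exposure of wild-type HepG2 cells seeded at 2,000 per well and pre-incubated 5 hr.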
Experiment [11] can be described thus: Caspase-3/7 induction in CHO-K1 cells by small molecules, qHTS cell viability counter screen (AID 1346979). Further: on the % scale 0 is the no-effect control and ±100 the full control effect; nearly all actives have a fitted effect of over 35% in size. Put shortly:
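Wild-type CHO-K1 cells (1,500/well) treated with compound after 5 h plating; after 16 h at 37C, viability read as CellTiter-Fluor fluorescence following 1 h reagent incubation, in the same wells as the caspase read.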

Experiment [12] in a line: Caspase-3/7 induction in CHO-K1 cells by small molecules, qHTS assay (AID 1346980). Further: on the % scale 0 is the no-effect control and ±100 the full control effect; nearly all actives have a fitted effect of over 15% in size. Put shortly: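 Luminescent Caspase-Glo 3/7 read (30min, room temperature) quantified apoptosis induction. Cells were wild-type CHO-K1, treated with compound for 17hr at 37 C and 5% CO2.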
Experiment [13] is described as follows: Caspase-3/7 induction in HepG2 cells by small molecules, qHTS cell viability counter screen (AID 1346981). Further: series mostly up to about 92 µM; on the % scale 0 is the no-effect control and ±100 the full control effect; nearly all actives have a fitted effect of over 30% in size. A digest of the protocol:
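Multiplexed with the caspase-3/7 assay: HepG2 cells, 16 hr compound treatment, CellTiter-Fluor viability detection by fluorescence.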

Experiment [14] addresses Nuclear receptor subfamily 1 group I member 2 (Homo sapiens) (UniProt O75469). Kind of experiment: Human pregnane X receptor (PXR) small molecule agonists, qHTS assay (AID 1346982). Further: nearly all actives have a fitted effect of over 35% in size. Further: potency means the concentration at half of the fitted maximal effect. A digest of the protocol:
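We seeded PXR-Luc HepG2 cells in assay medium containing 5% charcoal-stripped FBS, added compounds 5 hr later, incubated 24 hr, and read luminescence with ONE-Glo reagent.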

In experiment [15] the target is Cytochrome P450 2C19 (Homo sapiens) (UniProt P33261). Kind of experiment: Cytochrome P450 Family 2 Subfamily C Member 19 (CYP2C19) small molecule antagonists: luciferase reporter qHTS assay (AID 1671197). Further: nearly all actives have a fitted effect of over 65% in size. Further: potency means the concentration at half of the fitted maximal effect. A digest of the protocol:
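Enzyme-substrate mix with proluciferin substrate (P450-Glo CYP2C19 system) preincubated with compounds 10 min at room temperature; NADPH regeneration solution added, 37C for 1 h; detection reagent stops reaction, luminescence read after 20 min. Ketoconazole positive control.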
(In a reporter assay the amount or activity of a reporter protein is the signal.)

The target of experiment [16] is Cytochrome P450 2D6 (Homo sapiens) (UniProt P10635). Put plainly: Cytochrome P450 Family 2 Subfamily D Member 6 (CYP2D6) small molecule antagonists: luciferase reporter qHTS assay (AID 1671196). Further: nearly all actives have a fitted effect of over 50% in size. Further: potency means the concentration at half of the fitted maximal effect. A digest of the protocol: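 Luminescence (RLU), read 20 min after detection reagent, indicated CYP2D6 conversion of proluciferin to luciferin during a 1 h NADPH-dependent reaction at room temperature.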
Cytochrome P450 2D6 (Homo sapiens), sequence (P10635 whole entry, looked up): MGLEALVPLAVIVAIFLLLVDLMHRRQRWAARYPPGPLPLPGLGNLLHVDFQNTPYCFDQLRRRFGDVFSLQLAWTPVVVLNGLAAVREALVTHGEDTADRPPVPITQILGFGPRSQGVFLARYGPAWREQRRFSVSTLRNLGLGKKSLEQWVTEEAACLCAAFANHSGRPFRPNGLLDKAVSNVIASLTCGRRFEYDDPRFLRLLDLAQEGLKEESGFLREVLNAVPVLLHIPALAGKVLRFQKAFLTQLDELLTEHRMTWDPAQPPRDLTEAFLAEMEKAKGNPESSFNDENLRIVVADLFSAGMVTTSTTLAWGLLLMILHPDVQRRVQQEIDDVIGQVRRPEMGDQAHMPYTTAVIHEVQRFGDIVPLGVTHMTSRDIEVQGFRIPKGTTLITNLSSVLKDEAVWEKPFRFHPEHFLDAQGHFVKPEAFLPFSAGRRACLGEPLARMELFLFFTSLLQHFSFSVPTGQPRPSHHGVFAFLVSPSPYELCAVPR

Experiment [17] addresses Nuclear receptor subfamily 1 group I member 2 (Rattus norvegicus) (UniProt Q9R1A7). Kind of experiment: Rat pregnane X receptor (rPXR) activation by small molecules, qHTS assay (AID 1346983). Further: on the % scale 0 is the no-effect control and ±100 the full control effect; nearly all actives have a fitted effect of over 20% in size. The following applies: rPXR luciferase reporter cells, One-Glo luminescence, 24 h; active compounds read high. Put shortly:
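Luminescent readout (One-Glo luciferase, 30 min room temperature) followed 24 hr compound treatment at 37 C of rPXR cells plated 2,000 per well and preincubated 5hr; qHTS format with compounds delivered in DMSO.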

Experiment [18] has as its target Nuclear receptor subfamily 1 group I member 2 (Homo sapiens) (UniProt O75469). Kind of experiment: CYP3A4 induction through human pregnane X receptor (PXR) by small molecules, qHTS assay (AID 1346984). Further: potency means the concentration at half of the fitted maximal effect; nearly all actives have a fitted effect of over 40% in size. A digest of the protocol:
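qHTS, concentration-response format: HepG2 DPX-2 line, PXR/CYP3A4-luc. Exposure 24 h, 37C. Substrate Luciferin-IPA 3uM final, 3 h. Detection One-Glo, 30 min RT.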

Experiment [19] can be described thus: qHTS assay to identify small molecule agonists of the progesterone receptor (PR) signaling pathway - cell viability counter screen (AID 1346799; calls by dose curve; further: on the % scale 0 is the no-effect control and ±100 the full control effect; nearly all actives have a fitted effect of over 45% in size). A digest of the protocol:
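Counter screen in the PR-UAS-bla HEK293T wells (2% charcoal-stripped FBS, 16 h compound exposure at 37 C) after the bla read. CellTiter-Glo added, 30 min at room temperature, luminescence read as cell viability.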

Nuclear receptor subfamily 1 group I member 2 (Homo sapiens), sequence (O75469 whole entry, looked up): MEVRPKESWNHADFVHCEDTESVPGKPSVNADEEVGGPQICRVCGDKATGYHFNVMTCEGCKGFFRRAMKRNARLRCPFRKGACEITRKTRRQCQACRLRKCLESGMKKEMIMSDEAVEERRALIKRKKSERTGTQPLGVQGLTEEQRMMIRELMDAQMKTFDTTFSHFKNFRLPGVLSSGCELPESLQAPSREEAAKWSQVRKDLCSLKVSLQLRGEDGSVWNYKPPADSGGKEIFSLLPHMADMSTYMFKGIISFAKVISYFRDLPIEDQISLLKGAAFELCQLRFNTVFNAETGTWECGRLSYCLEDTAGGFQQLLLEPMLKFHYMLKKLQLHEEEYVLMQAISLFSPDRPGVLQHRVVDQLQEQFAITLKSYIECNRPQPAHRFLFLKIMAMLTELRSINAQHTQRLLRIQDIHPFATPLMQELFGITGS
Progesterone receptor (Homo sapiens), sequence (P06401 whole entry, looked up): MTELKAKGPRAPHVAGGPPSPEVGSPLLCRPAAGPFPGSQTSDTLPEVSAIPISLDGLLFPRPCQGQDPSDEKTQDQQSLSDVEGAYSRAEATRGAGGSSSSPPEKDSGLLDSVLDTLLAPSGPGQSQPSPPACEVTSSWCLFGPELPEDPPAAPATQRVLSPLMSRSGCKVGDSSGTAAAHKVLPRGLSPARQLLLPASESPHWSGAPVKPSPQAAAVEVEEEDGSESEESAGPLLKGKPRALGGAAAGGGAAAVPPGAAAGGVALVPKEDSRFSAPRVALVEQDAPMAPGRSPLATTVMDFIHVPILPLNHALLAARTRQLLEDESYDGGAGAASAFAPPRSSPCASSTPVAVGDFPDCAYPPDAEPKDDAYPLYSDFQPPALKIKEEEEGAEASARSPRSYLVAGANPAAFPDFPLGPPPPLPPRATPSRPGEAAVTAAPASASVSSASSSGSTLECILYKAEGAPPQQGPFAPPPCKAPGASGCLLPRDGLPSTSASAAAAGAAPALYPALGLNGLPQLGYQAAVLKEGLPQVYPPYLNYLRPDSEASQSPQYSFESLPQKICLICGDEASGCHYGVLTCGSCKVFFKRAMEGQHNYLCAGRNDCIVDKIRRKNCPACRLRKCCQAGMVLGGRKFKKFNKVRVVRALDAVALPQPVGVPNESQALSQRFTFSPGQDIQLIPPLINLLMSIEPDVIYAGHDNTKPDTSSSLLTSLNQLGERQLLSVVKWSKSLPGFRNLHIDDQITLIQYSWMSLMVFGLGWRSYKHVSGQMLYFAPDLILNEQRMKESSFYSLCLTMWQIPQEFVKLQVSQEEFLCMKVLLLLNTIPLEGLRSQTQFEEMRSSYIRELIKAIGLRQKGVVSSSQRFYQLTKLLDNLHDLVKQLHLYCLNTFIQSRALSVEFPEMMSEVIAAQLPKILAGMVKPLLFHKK
Cytochrome P450 2C19 (Homo sapiens), sequence (P33261 whole entry, looked up): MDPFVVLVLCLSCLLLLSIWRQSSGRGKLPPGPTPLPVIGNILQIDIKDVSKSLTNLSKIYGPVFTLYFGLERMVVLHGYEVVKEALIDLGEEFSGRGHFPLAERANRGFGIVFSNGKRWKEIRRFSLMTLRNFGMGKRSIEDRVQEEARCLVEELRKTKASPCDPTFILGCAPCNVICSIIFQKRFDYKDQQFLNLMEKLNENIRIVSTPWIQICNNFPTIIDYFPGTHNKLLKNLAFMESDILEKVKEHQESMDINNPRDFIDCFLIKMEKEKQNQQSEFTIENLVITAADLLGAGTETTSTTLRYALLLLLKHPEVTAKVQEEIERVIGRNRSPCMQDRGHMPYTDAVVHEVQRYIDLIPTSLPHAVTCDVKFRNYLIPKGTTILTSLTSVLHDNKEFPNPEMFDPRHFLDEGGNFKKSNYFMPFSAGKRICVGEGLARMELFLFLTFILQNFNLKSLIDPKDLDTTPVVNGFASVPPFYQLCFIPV
Nuclear receptor subfamily 1 group I member 2 (Rattus norvegicus), sequence (Q9R1A7 whole entry, looked up): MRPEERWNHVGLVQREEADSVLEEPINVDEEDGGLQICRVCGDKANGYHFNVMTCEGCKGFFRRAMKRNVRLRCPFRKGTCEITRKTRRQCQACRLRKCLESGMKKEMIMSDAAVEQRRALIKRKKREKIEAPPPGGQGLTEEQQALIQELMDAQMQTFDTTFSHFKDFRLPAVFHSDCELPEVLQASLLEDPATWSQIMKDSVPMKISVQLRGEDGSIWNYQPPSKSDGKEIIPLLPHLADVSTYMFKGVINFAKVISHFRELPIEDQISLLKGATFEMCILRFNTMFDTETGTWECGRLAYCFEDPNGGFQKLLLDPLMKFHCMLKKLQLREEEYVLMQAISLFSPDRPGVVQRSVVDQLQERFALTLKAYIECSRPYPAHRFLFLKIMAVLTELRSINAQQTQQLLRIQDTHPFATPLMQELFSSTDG

As to `O=Cc1cccc([N+](=O)[O-])c1`, the Potency result in experiment [1], in [2], in experiment [3], in experiment [4], in experiment [9] and in experiment [10] was “inactive” in each case. Further, the Potency result in [11], in experiment [13], in experiment [14] and in experiment [15] was “inactive” each time. The compound was classed as inactive in experiment [5], in [6], in [7], in [8] and in experiment [12].

Regarding `COc1nc(N)nc2c1ncn2[C@@H]1O[C@H](CO)[C@@H](O)[C@@H]1O`, the Potency entry in experiment [1], in experiment [2], in [3], in [4], in experiment [9] and in experiment [10] was “inactive” throughout. Besides, the Potency result in experiment [11], in experiment [13], in [16] and in experiment [15] was “inactive” throughout. In addition, the call in experiment [5], in experiment [6], in [7], in [8] and in experiment [12] was inactive.

In the case of `CCCCCOC(=O)CCCCC`, the Potency entry in [1], in experiment [2], in experiment [3], in experiment [4], in experiment [9] and in experiment [10] was “inactive” throughout. For the same compound, the Potency result in experiment [11], in experiment [13], in experiment [14], in [16] and in [15] was “inactive” in each case. The compound was classed as inactive in experiment [5], in experiment [6], in [7], in experiment [8] and in experiment [12].

Regarding `OC(CCN1CCCCC1)(c1ccccc1)C1CC2C=CC1C2` (stereo not drawn), the Potency result in experiment [1], in [2], in experiment [3], in experiment [4], in [10] and in [11] was “inactive” throughout. The Potency entry in experiment [13] is “inactive”. Moreover, the compound was called inactive in [5], in [6], in experiment [7], in [8] and in experiment [12]. Also, the Potency is 10.6 µM (active) in [14], 28.2 µM (active) in experiment [18] and 0.776 µM (active) in experiment [16]. Further, the max activation in experiment [17] is -2.76%.

Turning to `CCCCC/C=C\CCC=O`, the Potency result in experiment [1], in experiment [2], in [3], in experiment [4], in experiment [10] and in experiment [11] was “inactive” in each case. In addition, the Potency result in experiment [13], in experiment [14] and in experiment [16] was “inactive” each time. The outcome in experiment [5], in experiment [6], in experiment [7], in experiment [8] and in experiment [12] was inactive. Also, the Potency in experiment [15] was 63.3 µM (active).

Consider `CCCN1CCCC[C@H]1C(=O)Nc1c(C)cccc1C`, for which the Potency result in [1], in experiment [3], in experiment [19], in experiment [4], in [9] and in experiment [10] was “inactive” throughout. Also, the Potency result in experiment [11], in experiment [13] and in [15] was “inactive” throughout. Also, the compound was called inactive in experiment [5], in experiment [6], in experiment [7], in experiment [8] and in experiment [12]. Moreover, in [17], the max activation was 0.29%. For the same compound, the Potency in experiment [16] is 4.9 µM (active).
